# Laboratory results from PubChem BioAssay AID1159580 (chemical genetic matrix, 2015).
# Where “and” joins values, the source holds several entries; their conditions need not be identical. Identical values can stand only once. Screen size: about 5,500 compounds; about 2,000 (36%) were called active. Not shown: some 18% with an inconclusive outcome. The list shows a part of the results. Values without a mark were called inactive. Cut-off read from the data, not from the text of the source: active = normalized growth mostly below about 0.91 (no sharp cut-off); inconclusive = no clear call, values can overlap the other calls; inactive = mostly above about 0.92.
# Test: chemical genetic growth profiling, strain panel (AID 1159580);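 note: tested at 20 µM; growth read once vehicle control cultures reached saturation at 30 °C; 1 = growth at the plate median or of vehicle wells; lower values mean less growth of the strain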
# Conditions: growth OD
# [1] = S. cerevisiae deletion strains, locus YAL013W, strain DEP1, hits give low values
# [2] = S. cerevisiae deletion strains, locus YAL040C, strain CLN3, hits give low values
# [3] = S. cerevisiae deletion strains, locus YCL061C, strain MRC1 (second series), hits give low values
# [4] = S. cerevisiae deletion strains, locus YDR363W, strain ESC2, hits give low values
# [5] = S. cerevisiae deletion strains, locus YER002W, strain NOP16, hits give low values
# [6] = S. cerevisiae deletion strains, locus YGR229C, strain SMI1, hits give low values
# [7] = S. cerevisiae deletion strains, locus YMR263W, strain SAP30, hits give low values
# [8] = S. cerevisiae deletion strains, locus YNL175C, strain NOP13, hits give low values
# [9] = S. cerevisiae deletion strains, locus YNL197C, strain WHI3, hits give low values
# [10] = S. cerevisiae deletion strains, locus YNL224C, strain SQS1, hits give low values
# [11] = S. cerevisiae deletion strains, locus YOR083W, strain WHI5 (second series), hits give low values
# [12] = S. cerevisiae deletion strains, locus YPL055C, strain LGE1, hits give low values
# [13] = S. cerevisiae deletion strains, locus YMR307W, strain GAS1, hits give low values
# [14] = S. cerevisiae deletion strains, locus YPL241C, strain CIN2, hits give low values
structure (smiles),measurement,setting,value
Cc1ccccc1CNc1ncnc2c1ncn2C1OC(CO)C(O)C1O (stereo not given),normalized growth,[1],1.01
same,normalized growth,[2],0.997
same,normalized growth,[3],0.999
same,normalized growth,[4],1.03
same,normalized growth,[5],1.01
same,normalized growth,[6],1.02
same,normalized growth,[7],1
same,normalized growth,[8],1.01
same,normalized growth,[9],0.995
same,normalized growth,[10],1.01
same,normalized growth,"S. cerevisiae deletion strains, locus YNL322C, strain KRE1, hits give low values",1.01
same,normalized growth,[11],1.01
same,normalized growth,[12],1.01
CNc1ncnc2c1ncn2[C@@H]1O[C@H](CO)[C@H](O)C1O (stereo not given in full),normalized growth,[1],1.02
same,normalized growth,[2],1
same,normalized growth,[3],0.993
same,normalized growth,[4],0.996
same,normalized growth,[5],0.978
same,normalized growth,[6],1.01
same,normalized growth,[13],1.01
same,normalized growth,"S. cerevisiae deletion strains, locus YNL153C, strain GIM3, hits give low values",1.01
same,normalized growth,[8],0.996
same,normalized growth,[9],0.999
same,normalized growth,[10],1
same,normalized growth,[11],1
same,normalized growth,[14],1
OC[C@H]1O[C@@H](n2cnc3c(NCc4ccco4)ncnc32)[C@H](O)[C@@H]1O,normalized growth,"S. cerevisiae deletion strains, locus YBR021W, strain FUR4, hits give low values",1.02
same,normalized growth,"S. cerevisiae deletion strains, locus YBR229C, strain ROT2, hits give low values",1.01
same,normalized growth,"S. cerevisiae deletion strains, locus YCL029C, strain bik1, hits give low values",1.01
same,normalized growth,"S. cerevisiae deletion strains, locus YDL035C, strain GPR1, hits give low values",1.01
same,normalized growth,"S. cerevisiae deletion strains, locus YDL074C, strain BRE1, hits give low values",1.05
same,normalized growth,"S. cerevisiae deletion strains, locus YDL101C, strain DUN1, hits give low values",1.03
same,normalized growth,"S. cerevisiae deletion strains, locus YDL185W, strain tfp1, hits give low values",1
same,normalized growth,"S. cerevisiae deletion strains, locus YDL192W, strain arf1, hits give low values",1
same,normalized growth,"S. cerevisiae deletion strains, locus YDR101C, strain arx1, hits give low values",1.02
same,normalized growth,"S. cerevisiae deletion strains, locus YDR150W, strain NUM1, hits give low values",1.01
same,normalized growth,"S. cerevisiae deletion strains, locus YDR162C, strain NBP2, hits give low values",1.02
same,normalized growth,"S. cerevisiae deletion strains, locus YDR318W, strain mcm21, hits give low values",1
same,normalized growth,"S. cerevisiae deletion strains, locus YDR388W, hits give low values",0.998
same,normalized growth,"S. cerevisiae deletion strains, locus YDR502C, strain sam2, hits give low values",0.998
same,normalized growth,"S. cerevisiae deletion strains, locus YEL061C, strain CIN8, hits give low values",1.01
same,normalized growth,"S. cerevisiae deletion strains, locus YER110C, hits give low values",1
same,normalized growth,"S. cerevisiae deletion strains, locus YER155C, strain BEM2, hits give low values",1.02
same,normalized growth,"S. cerevisiae deletion strains, locus YER167W, strain BCK2, hits give low values",1
same,normalized growth,"S. cerevisiae deletion strains, locus YGL078C, strain dbp3, hits give low values",0.999
same,normalized growth,"S. cerevisiae deletion strains, locus YGL086W, strain mad1, hits give low values",1.02
same,normalized growth,"S. cerevisiae deletion strains, locus YGL248W, strain PDE1, hits give low values",1.01
same,normalized growth,"S. cerevisiae deletion strains, locus YGR135W, strain pre9, hits give low values",1
same,normalized growth,[6],1.02
same,normalized growth,"S. cerevisiae deletion strains, locus YGR252W, strain gcn5, hits give low values",0.971
same,normalized growth,"S. cerevisiae deletion strains, locus YHR030C, strain SLT2, hits give low values",1 and 1.06
same,normalized growth,"S. cerevisiae deletion strains, locus YHR079C, strain IRE1 (second series), hits give low values",1.01
same,normalized growth,"S. cerevisiae deletion strains, locus YHR079C, strain IRE1, hits give low values",1.04
same,normalized growth,"S. cerevisiae deletion strains, locus YHR094C, strain hxt1, hits give low values",1
same,normalized growth,"S. cerevisiae deletion strains, locus YHR129C, strain ARP1, hits give low values",1.02
same,normalized growth,"S. cerevisiae deletion strains, locus YHR200W, strain rpn10, hits give low values",1.01
same,normalized growth,"S. cerevisiae deletion strains, locus YIL066C, strain RNR3, hits give low values",1.01
same,normalized growth,"S. cerevisiae deletion strains, locus YIL073C, strain SPO22, hits give low values",1.01
same,normalized growth,"S. cerevisiae deletion strains, locus YIL125W, strain kgd1, hits give low values",1.01
same,normalized growth,"S. cerevisiae deletion strains, locus YIR030C, strain dcg1, hits give low values",1.01
same,normalized growth,"S. cerevisiae deletion strains, locus YJL095W, strain BCK1, hits give low values",1.06 and 1.02
same,normalized growth,"S. cerevisiae deletion strains, locus YJL134W, strain LCB3, hits give low values",1.01
same,normalized growth,"S. cerevisiae deletion strains, locus YJL168C, strain set2, hits give low values",1.01
same,normalized growth,"S. cerevisiae deletion strains, locus YJL187C, strain SWE1 (second series), hits give low values",1.04
same,normalized growth,"S. cerevisiae deletion strains, locus YJR043C, strain POL32, hits give low values",1.01
same,normalized growth,"S. cerevisiae deletion strains, locus YJR066W, strain TOR1, hits give low values",0.974
same,normalized growth,"S. cerevisiae deletion strains, locus YKL009W, strain mrt4, hits give low values",1.02
same,normalized growth,"S. cerevisiae deletion strains, locus YKL068W, hits give low values",0.995
same,normalized growth,"S. cerevisiae deletion strains, locus YKL085W, strain MDH1 (second series), hits give low values",0.993
same,normalized growth,"S. cerevisiae deletion strains, locus YKL085W, strain MDH1, hits give low values",0.993
same,normalized growth,"S. cerevisiae deletion strains, locus YKL190W, strain CNB1, hits give low values",1.01
same,normalized growth,"S. cerevisiae deletion strains, locus YKR001C, strain vps1, hits give low values",1.01
same,normalized growth,"S. cerevisiae deletion strains, locus YLR039C, strain RIC1, hits give low values",1.04
same,normalized growth,"S. cerevisiae deletion strains, locus YLR058C, strain SHM2, hits give low values",1.02
same,normalized growth,"S. cerevisiae deletion strains, locus YLR102C, strain apc9, hits give low values",1
same,normalized growth,"S. cerevisiae deletion strains, locus YLR113W, strain HOG1, hits give low values",1.03
same,normalized growth,"S. cerevisiae deletion strains, locus YLR262C, strain YPT6, hits give low values",1.06
same,normalized growth,"S. cerevisiae deletion strains, locus YLR268W, strain sec22, hits give low values",1.04
same,normalized growth,"S. cerevisiae deletion strains, locus YLR330W, strain CHS5, hits give low values",1.01
same,normalized growth,"S. cerevisiae deletion strains, locus YLR342W, strain FKS1 (second series), hits give low values",1.01
same,normalized growth,"S. cerevisiae deletion strains, locus YLR371W, strain rom2, hits give low values",1
same,normalized growth,"S. cerevisiae deletion strains, locus YLR418C, strain cdc73, hits give low values",1.01
same,normalized growth,"S. cerevisiae deletion strains, locus YML016C, strain PPZ1, hits give low values",1.01
same,normalized growth,"S. cerevisiae deletion strains, locus YML032C, strain rad52, hits give low values",0.988
same,normalized growth,"S. cerevisiae deletion strains, locus YML124C, strain tub3, hits give low values",0.996
same,normalized growth,"S. cerevisiae deletion strains, locus YMR078C, strain ctf18, hits give low values",0.998
same,normalized growth,"S. cerevisiae deletion strains, locus YMR223W, strain ubp8, hits give low values",1
same,normalized growth,[7],1.02
same,normalized growth,[13],1.04
same,normalized growth,"S. cerevisiae deletion strains, locus YNL067W, strain RPL9B, hits give low values",1.04
same,normalized growth,"S. cerevisiae deletion strains, locus YNL183C, strain NPR1, hits give low values",0.991
same,normalized growth,"S. cerevisiae deletion strains, locus YNL233W, strain BNI4, hits give low values",1.05
same,normalized growth,"S. cerevisiae deletion strains, locus YNL250W, strain rad50, hits give low values",1.02
same,normalized growth,"S. cerevisiae deletion strains, locus YNL271C, strain bni1, hits give low values",1
same,normalized growth,"S. cerevisiae deletion strains, locus YNL298W, strain CLA4, hits give low values",0.995
same,normalized growth,"S. cerevisiae deletion strains, locus YNL307C, strain MCK1, hits give low values",1.01
same,normalized growth,"S. cerevisiae deletion strains, locus YNR052C, strain pop2, hits give low values",0.996
same,normalized growth,"S. cerevisiae deletion strains, locus YOL012C, strain htz1",2.36 [resistant] (active)
same,normalized growth,"S. cerevisiae deletion strains, locus YOL147C, strain pex11, hits give low values",0.998
same,normalized growth,"S. cerevisiae deletion strains, locus YOR061W, strain CKA2, hits give low values",1.01
same,normalized growth,"S. cerevisiae deletion strains, locus YOR069W, strain VPS5, hits give low values",1.01
same,normalized growth,"S. cerevisiae deletion strains, locus YOR136W, strain idh2, hits give low values",1
same,normalized growth,"S. cerevisiae deletion strains, locus YOR144C, strain elg1, hits give low values",0.987
same,normalized growth,"S. cerevisiae deletion strains, locus YOR184W, strain ser1, hits give low values",0.999
same,normalized growth,"S. cerevisiae deletion strains, locus YOR231W, strain MKK1, hits give low values",1.05
same,normalized growth,"S. cerevisiae deletion strains, locus YOR316C, strain cot1, hits give low values",1
same,normalized growth,[12],1.03
same,normalized growth,[14],1
same,normalized growth,"S. cerevisiae deletion strains, locus YPL256C, strain CLN2, hits give low values",1.06
same,normalized growth,"S. cerevisiae deletion strains, locus YPR119W, strain clb2, hits give low values",1
same,normalized growth,"S. cerevisiae deletion strains, locus YPR141C, strain kar3, hits give low values",1.01
same,normalized growth,"S. cerevisiae deletion strains, locus YPR163C, strain tif3, hits give low values",1
same,normalized growth,"S. cerevisiae deletion strains, locus YPR167C, strain met16, hits give low values",1.01
same,normalized growth,"S. cerevisiae deletion strains, strain wtn01, hits give low values",1.04
same,normalized growth,"S. cerevisiae strains, strain wild type, hits give low values",1.01
